From PubChem
The list is not random: actives were taken first. Their share in the collection is about 4%.
D1 agonist: Allosteric Agonists of the Human D1 Dopamine Receptor: qHTS; D(1A) dopamine receptor (Homo sapiens), P21728; HEK293 T-REx D1 cells, calcium flux, agonist mode; activation, % at 2 µM; hit rate 1% among 360,000
Target sequence (P21728 whole entry, looked up): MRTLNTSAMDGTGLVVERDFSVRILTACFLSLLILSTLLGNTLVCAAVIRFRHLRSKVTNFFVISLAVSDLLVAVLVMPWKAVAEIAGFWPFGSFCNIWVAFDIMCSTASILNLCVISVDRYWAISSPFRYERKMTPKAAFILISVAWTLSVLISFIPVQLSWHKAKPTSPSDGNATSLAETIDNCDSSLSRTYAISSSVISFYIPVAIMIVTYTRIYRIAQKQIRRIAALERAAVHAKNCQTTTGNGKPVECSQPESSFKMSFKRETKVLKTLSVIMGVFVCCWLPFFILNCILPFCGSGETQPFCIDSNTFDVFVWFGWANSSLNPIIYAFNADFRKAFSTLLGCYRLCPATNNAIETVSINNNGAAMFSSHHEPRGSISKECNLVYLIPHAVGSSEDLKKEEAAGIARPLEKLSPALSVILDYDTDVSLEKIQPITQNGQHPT
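Inducible HEK293 T-REx D1 cells, force-coupled to calcium signalling, were plated at 4000 cells/well with tetracycline and held overnight at 30 C. After no-wash calcium dye loading, compound-evoked calcium rise over 180 s flagged agonists.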
TRHR agonist: qHTS for Small Molecule Agonists and Allosteric Enhancers of Human TRH Receptor: Primary Screen for Agonists | TRHR cells, calcium flux fluo-8, FDSS agonist mode | Thyrotropin-releasing hormone receptor (Homo sapiens), P34981 | activation, % at 2 µM | hit rate 0.18% among 360,000
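Steps: seed TRHR cells overnight; add fluo-8 no-wash Ca dye, RT 30 min–1.5 h; record 10 s baseline; pin-transfer compounds; monitor fluorescence 1 cycle/s for the agonist window. Calcium increases flag candidate agonists.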
D1 PAM: Potentiators of Human D1 Dopamine Receptor: qHTS; HEK293 TREx D1 cells, calcium flux, dopamine EC20 potentiation; potentiation, % at 10 µM; hit rate 0.036% among 360,000; in the data active means potentiation above about 30%
GRP78 ERSR act: qHTS for Inducers of the Endoplasmic Reticulum Stress Response (ERSR) in Human Glioma: qHTS. U87-MG GRP78 promoter luciferase reporter, 16 h. Potency, µM, actives largely listed as activators. hit rate 0.02% among 420,000. AID 602332, 2012; active means well fitted activation curve with a large enough effect; further: series mostly up to about 76 µM; nearly all actives have a fitted effect of over 35% in size
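Stably transfected U87-MG human glioma cells carrying a GRP78-based luminescent sensor were seeded at 1000 cells/well, pin-dosed with compounds and incubated 16 h. Luciferase reagent was then added, and end-point luminescence was read after 10 min at room temperature.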
D1 antag: Antagonist of Human D 1 Dopamine Receptor: qHTS | D(1A) dopamine receptor (Homo sapiens), P21728 | HEK293 TREx D1 cells, calcium flux, dopamine EC80; hits give low values | activity change, negative = inhibition, % at 10 µM | hit rate 3.2% among 360,000 | AID 504652, 2011; in the data active means activity change below about -30%
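Calcium flux readout: force-coupled, inducible Hek293 Trex D1 line, cells induced overnight at 30 C with tetracycline, dye-loaded 30–90 min at RT. Antagonism scored against EC80 dopamine challenge given 180 s after compound.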
TRHR enhancer: qHTS for Small Molecule Agonists and Allosteric Enhancers of Human TRH Receptor: Primary Screen for Enhancers | TRHR cells, fluo-8 calcium fluorescence, EC20 TRH enhancement | enhancement, % at 2 µM | AID 493056, 2011 | hit rate 0.66% among 360,000 | Thyrotropin-releasing hormone receptor (Homo sapiens), P34981; in the data active means enhancement above about 30%
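TRHR-expressing cells loaded with fluo-8 calcium dye were read kinetically (ex 480/em 530) during compound addition, then stimulated with an EC20 of TRH (10 nM final). Enhancement of the Gq-mediated intracellular calcium response was scored.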
Large screens that a line does not name were inactive. Unless noted, no stated cut-off is given here; in the data, active means activation above about 30%; inactive means the rest.

Cc1c(C(=O)N2CC3(CC(c4cccc(NC(=O)CC(c5ccccc5)c5ccccc5)c4)=NO3)C[C@@H]2C(N)=O)cc([N+](=O)[O-])cc1[N+](=O)[O-] (some centres not stated)	none
O=C(NC1(C(F)(F)F)C(=O)Nc2c1c(=O)[nH]c(=O)n2CCc1ccccc1)c1ccc(Cl)cc1 (configuration not stated)	none
Cc1noc(C)c1COc1ccccc1C(=O)NCCc1ccc(S(N)(=O)=O)cc1	D1 antag -33.9
Cc1c(NC(=O)c2ccco2)c(=O)n(-c2ccccc2)n1C	none
CCOC(=O)C1(Cc2ccc(Cl)cc2)CCN(C(C)Cc2ccc(O)c(OC)c2)CC1 (configuration not stated)	D1 antag -37
O=C(Nc1ccc(F)cc1F)N1CCN(c2ccc(Cl)c(Cl)c2)CC1	D1 antag -32
c1ccc2[nH]c(SCc3cn4cccnc4n3)nc2c1	TRHR enhancer 34
COc1ccc(CNC(=O)COc2cc3c(c4oc(=O)cc(C)c24)CCC(C)(C)O3)cc1OC	D1 antag -31
Cc1c(-c2ccccc2)oc2c(C(=O)OCC(=O)Nc3cccc(F)c3)cccc2c1=O	none
CC1(C)OC(=O)C(=CNc2ncccn2)C(=O)O1	none
COc1ccccc1CNC(=O)COC(=O)C1=COCCO1	D1 antag -66
CN(C)c1ccc(/C=C2\C(=N)N3N=C(CC(=O)N4CCCC4)SC3=NC2=O)cc1Br	none
C/C(=N\NC(=O)CCCNc1ccc(C)cc1)c1ccccn1	TRHR enhancer 32
O=C(/C=C/c1ccccc1)Nc1cccc(C(=O)NCCCc2ccccc2)c1	none (no result: D1 agonist, TRHR agonist, D1 PAM, D1 antag, TRHR enhancer)
CCCc1c(C(=O)N/N=C/c2cccs2)nnn1-c1nonc1N	D1 agonist 31.2
CCN(CC)CCCNC(=O)c1ccc2c(=O)n(CCc3ccccc3)c(=O)[nH]c2c1	none
O=C(O)c1ccc(Cn2cnc3sc4c(c3c2=O)CCCC4)cc1	none
O=S(=O)(c1ccc(NC2CCCc3ccccc32)nc1)N1CCOCC1 (configuration not stated)	none
Brc1ccc(-c2csc(/N=C/N3CCOCC3)n2)cc1	GRP78 ERSR act inconclusive, D1 antag -33.4
NC(=O)c1ccc(-n2nnnc2Oc2ccccc2)cc1	D1 antag -49
Cc1ccc(C(C)(C)C)cc1S(=O)(=O)Nc1cccc(C(=O)N2CCN(c3ccccn3)CC2)c1	D1 agonist 33
COc1ccc(OC)c(/C=C/C(=O)N2CCCc3ccccc32)c1	none
O=C(CN1C(=O)NC2(CCCCC2)C1=O)N(Cc1ccco1)Cc1cccs1	none
c1coc(CNc2nc(-c3cccs3)cs2)c1	none
COc1cccc(C(=O)NCCc2csc3nc(-c4ccccc4F)nn23)c1OC	TRHR enhancer 35
COCCn1c(SCC(=O)c2c(N)n(C3CC3)c(=O)[nH]c2=O)nc2ccccc21	D1 antag -41
O=C(N/N=C/c1cccnc1)c1cc(-c2ccccc2Cl)nc2ccccc12	D1 antag -39.9
O=C(CNC(=O)c1ccncc1)N/N=C/c1ccc(Br)cc1	none
COC(=O)c1cn[nH]c1N	D1 antag -30
Cc1ccc(Oc2ccc(OCC(=O)NC3CCS(=O)(=O)C3)cc2)cc1 (configuration not stated)	D1 agonist 36, D1 antag -48 (no result: D1 PAM)
Cc1c(NC(=O)C(C)Sc2ncnc3ccccc23)c(=O)n(-c2ccccc2)n1C (configuration not stated)	none
OC1(c2ccc3c(c2)CN(Cc2ccccn2)CCO3)CCN(c2ccccc2F)CC1	none (no result: D1 agonist, TRHR agonist, D1 PAM, D1 antag, TRHR enhancer)
CC(=O)c1ccc(S(=O)(=O)NC2CC(=O)N(c3ccc(Cl)cc3)C2)cc1 (configuration not stated)	D1 antag -34
CSc1nc2sc3c(c2c(=O)n1C)CCC3	D1 antag -35
CC1CCCN(C(=O)COC(=O)Cc2c[nH]c3ccccc23)C1 (configuration not stated)	none
CC(=O)Nc1ccc(NC(=O)c2ccc(C3SCC(=O)N3CCc3ccccc3)cc2)cc1 (configuration not stated)	D1 antag -52.2
O=c1cc(CN2CCN(c3ccccc3F)CC2)c2ccccc2o1	none (no result: D1 agonist, TRHR agonist, D1 PAM, D1 antag, TRHR enhancer)
COCCNC(=O)c1ccc2nc(CCc3ccccc3)oc2c1	D1 antag -36
Cc1ccc(C2=NN(C(=O)C3CCCO3)C(c3ccco3)C2)cc1 (configuration not stated)	none
NC(=O)c1ccc[n+](CC(=O)c2ccccc2)c1	none
COC(=O)c1ccc(OCC2c3cc(OC)c(OC)cc3CCN2C(=O)c2ccc(F)cc2)cc1 (configuration not stated)	D1 antag -39
COc1cc(OC)c(C(=O)O/N=C(\N)c2ccc(C)cc2)cc1OC	none
CN(c1ccc(OCC(=O)Nc2nc(-c3ccccc3)cs2)cc1)S(=O)(=O)c1ccc(F)cc1	none
CCOC(=O)C1=C(COC(=O)CCOc2ccc(OCC)cc2)NC(=O)NC1C (configuration not stated)	none
CCCCCc1c2c(cc(O)c1C(=O)O)OC(=O)c1c(cc(OC)cc1C(=O)CCCC)O2	GRP78 ERSR act inconclusive, D1 antag -31
COc1ccccc1N1CCN(C(=O)c2cnn(-c3cccc(Cl)c3)c2C2CCN(C(=O)OC(C)(C)C)CC2)CC1	none
Cc1noc(C)c1COc1ccccc1C(=O)N(C)Cc1ccc(C(C)(C)C)cc1	D1 antag -36.2
Cc1nnsc1NC(=O)OCCCl	none
CCCc1cc(=O)[nH]c(SCC(=O)N(C)CC(=O)Nc2ccc(C)cc2)n1	D1 antag -36
Cc1ccc(Nc2cc(-n3cccn3)ncn2)c(C)c1	none
COc1ccccc1C(=O)NCCC(=O)NCCC12CC3CC(CC(C3)C1)C2	D1 antag -31
Cc1cc(OCCN2CCOCC2)ccc1Cl	D1 antag -93.9
COc1cccc(CN2CCN(Cc3cccc(Oc4ccccc4)c3)CC2)c1OC	TRHR enhancer 31.5
O=C(CCc1nnc2ccc(N3CCCC3)nn12)Nc1ccc(F)c(F)c1	none
CCOc1ccc(CN(C)C(C)C(=O)Nc2ccc([N+](=O)[O-])cc2Cl)cc1OC (configuration not stated)	none
COc1ccc(NC(=O)COc2ccc(/C=N/O)cc2OC)cc1	none
CCOC(=O)c1ccc(-n2c(CN3CCN(CCO)CC3)nc3ccc([N+](=O)[O-])cc3c2=O)cc1	TRHR enhancer 37
Cc1cccc(OC2CCN(Cc3c(C(=O)N4CCCC4)nc4ccccn34)CC2)c1	D1 antag -44
